Laboratory results published in PubChem BioAssay AID449762 (Southern Research Specialized Biocontainment Screening …, 2010).
Hit rate of the full screen: of about 330,000 compounds, about 1,900 (0.58%) were called active. About 4% were inconclusive and are not listed. These entries were drawn from the full list. Results with a measured potency or affinity are listed apart. A number with no mark means an inactive call. Cut-off read from the data, not from the text of the source: inconclusive = inhibition above about 70% without an active follow-up result; inactive = below that.

Experiment: M. tuberculosis growth inhibition, HTS (AID 449762);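 note: bacterial growth assessed after seven days of incubation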
Conditions: M. tuberculosis H37Rv growth inhibition, 7H9 media; at 25 µM; hits give high values

Row | Compound | inhibition [%]
1 | CCOC(=O)N1CCc2c(sc(NC(=O)C3=COCCO3)c2C(N)=O)C1 | -6.06
2 | CCOC(=O)N1CCc2c(sc(NC(C)=O)c2C(N)=O)C1 | -2.99
3 | CCOc1ccccc1NC(=O)COC(=O)CC(NC(N)=O)c1ccc(Cl)cc1 (centres undefined) | 3.03
4 | COC(=O)c1cc(C(=O)c2cc(F)ccc2O)cn2c(=O)c3c(C)c(C)sc3nc12 | 3.12
5 | CCc1c(C)sc2nc3c(C(=O)N4CCOCC4)cc(C(=O)c4ccccc4O)cn3c(=O)c12 | 51.4
6 | CC(=NCc1cccnc1)c1c(O)n(-c2ccccc2)c(=O)[nH]c1=O | -3.76
7 | COC(=O)c1cc(-c2ccc(OC)cc2)n[nH]1 | -1.36
8 | COc1ccc(O)c(-c2cc(-c3ccc(F)cc3)n[nH]2)c1 | 0.76
9 | Cc1nc(SCc2c(F)cccc2Cl)n[nH]1 | -11.2
10 | CCSC(=Nc1ccccc1)Nc1ccccc1 | -1.05
11 | COc1ccc(C(CC(=O)NC(C)c2ccc(-c3ccccc3)cc2)NC(C)=O)cc1 (centres undefined) | 3.36
12 | Cc1nnc(N/N=C/c2c(O)n(-c3cccc(C(F)(F)F)c3)c(=O)c3ccccc23)[nH]c1=O | 3.05
13 | Cc1cc(=O)[nH]c(N/N=C/c2c(O)n(-c3ccccc3)c(=O)c3ccccc23)n1 | 31.9
14 | CNS(=O)(=O)c1ccc2c(c1)oc(=O)c1cc(S(=O)(=O)NC)ccc12 | -1.49
15 | Cn1c(=N)n(CC(=O)c2cccs2)c2ccccc21 | -0.34
16 | COc1ccc(-c2ccnc3nc(N4CCOCC4)nn23)cc1 | 1.34
17 | c1ccc(-c2ccnc3nc(N4CCN(c5ccccc5)CC4)nn23)cc1 | -7.9
18 | C[C@H]1CN([C@@H](C)CO)C(=O)Cc2cc(NS(C)(=O)=O)ccc2O[C@@H]1CN(C)Cc1ccc(Cl)c(Cl)c1 | 4.73
19 | COc1ccc(C2=Nn3c(nnc3-c3ccccc3OC)SC2)cc1OC1CCCC1 | 63.1
20 | COc1ccc(C2=Nn3c(nnc3-c3ccccc3Cl)SC2)cc1OC1CCCC1 | 51.6
21 | COc1ccccc1OP(=O)(Nc1cccnc1)Oc1ccccc1OC | -4.39
22 | CCN1CCN(Cc2c(OC)ccc3ccccc23)CC1 | 5.17
23 | C[C@H]1COC(=O)[C@H](Cc2ccc(F)cc2)CC/C=C/C[C@@H](CC(=O)N[C@@H](CO)Cc2ccccc2)C(=O)N1 | 7.3
24 | CCOc1ccc(C(=O)NCC(=O)N2CCC(C)CC2)cc1OCC | -0.53

Row | Compound | inhibition [%]
25 | Fc1ccc(NC(=S)Nc2cccc(Cl)c2)cc1 | 21.8
26 | Cc1csc(NC(=O)Nc2cccc(Cl)c2)n1 | -2.56
27 | CSc1ncccc1C(=O)OCC(=O)N1CCc2ccccc21 | -3.03
28 | O=C(OCC(=O)N1CCc2ccccc21)c1cccnc1Cl | -2.8
29 | CC1CCCC(NC(=O)COC(=O)COc2ccc(Br)cc2)C1C (centres undefined) | 10.5
30 | C/C(=N\NC(N)=S)C12CC3CC(CC(C3)C1)C2 | -3.2
31 | C/C(CCC12CC3CC(CC(C3)C1)C2)=N\NC(N)=S | -13.2
32 | COc1ccc(/C=C/C(=O)N(CC(C)C)C2CCS(=O)(=O)C2)cc1 (centres undefined) | 3.62
33 | O=C(NCC1CCCO1)C1CC(=O)N(C2CCCCCC2)C1 (centres undefined) | 5.65
34 | CCOC(=O)C(C)Sc1ncc(OC)c(Sc2ccc(Cl)cc2)n1 (centres undefined) | 2.61
35 | CCOc1ccc(NC(=O)c2ccc(OC)cc2)cc1 | -11.8
36 | CCOC(=O)CSc1ncc(OC)c(Sc2ccc(Cl)cc2)n1 | 0.98
37 | COc1ccc(NC(=O)c2ccc(-n3cccn3)nc2)cc1 | -16.3
38 | CC1Cc2ccccc2N1C(=O)CN(C)CC(=O)Nc1ccc(F)cc1 (centres undefined) | -2.83
39 | CC(=O)c1cccc(N(C(=O)c2ccco2)C(C(=O)NC2CCCC2)c2ccccc2F)c1 (centres undefined) | 3.81
40 | CCCCn1c(N)c(N(CCC(C)C)C(=O)C2CCN(C(=O)c3ccccc3C)CC2)c(=O)[nH]c1=O | -4.26
41 | COc1cc(NC(=O)C2CCCN(S(=O)(=O)c3ccc4[nH]c(=O)ccc4c3)C2)cc(OC)c1 (centres undefined) | -0.31
42 | NC(=O)c1cc([N+](=O)[O-])ccc1NCc1cccnc1 | -8.59
43 | CCOC(=O)c1ccccc1C(=O)OCC | 7.16
44 | O=C1C(Nc2ccccc2)=C(N2CCCCC2)C(=O)c2ccccc21 | 30.1
45 | Cc1ccc(NC2=C(N3CCCCC3)C(=O)c3ccccc3C2=O)cc1 | -7.72
46 | Cc1ccc(CN(C(=O)c2ccco2)C2CCS(=O)(=O)C2)cc1 (centres undefined) | -3.45
47 | CCCN1C(=O)C2(OCCO2)c2cc(Cl)ccc21 | 3.45
48 | COC(=O)c1ccccc1NC(=O)COC(=O)c1ccccc1N=Nc1ccc(N(C)C)cc1 | 5.14

Row | Compound | inhibition [%]
49 | CN(C)c1ccc(N=Nc2ccccc2C(=O)OCC(=O)N2CCCCCC2)cc1 | 11.9
50 | Clc1ccc(-c2cn3c(n2)SCC3)cc1 | 9.61
51 | CCSc1ncc(/C=N/Nc2ccc(F)cc2)n1C | -4.38
52 | CCSc1ncc(/C=N/Nc2ccc([N+](=O)[O-])cc2)n1C | -1.1
53 | Cc1cc(C(=O)NNC(=O)c2cccc(C(F)(F)F)c2)no1 | -7.27
54 | CCOc1ccc(C(=O)NC(C)(C)CC)cc1 | 26.1
55 | CCCOc1ccc(C(=O)CCN2CCCCC2)cc1 | 23.5
56 | CCOc1ccc(C(=O)CCN2CCCCC2)cc1 | 42.5
57 | Cc1ccc(-c2nc(S(=O)(=O)c3ccc(C)cc3)c(SCC(=O)NCC3CCCO3)o2)cc1 (centres undefined) | 8.98
58 | CC(=O)c1ccc(NC(=O)CCc2nc3sc4c(c3c(=O)[nH]2)CCCC4)cc1 | 16.8
59 | CCn1cc(Br)c(C(=O)Nc2ccc(OC)cc2)n1 | -0.58
60 | CC(C)OC(=O)c1ccc(NC(=O)c2cncc(Br)c2)cc1 | 33
61 | CCn1cc(Br)c(C(=O)NC(=S)Nc2ccc(C(=O)OC)cc2)n1 | 9.85
62 | COc1ccc(NC(=S)NC(=O)c2cncc(Br)c2)cc1 | -11.5
63 | CN1CCN(CCc2nc3cc(NC(=O)c4ccco4)ccc3n2C)CC1 | 3.05
64 | O=S(=O)(NCCc1cn2ccccc2n1)c1ccc(F)c(C(F)(F)F)c1 | -2.32
65 | CCCOc1ccc(OCCn2nc(C(=O)O)c3ccccc3c2=O)cc1 | 1.16
66 | O=c1[nH]c(=O)n(Cc2ccc(Oc3ccccc3)cc2)cc1Br | 2.82
67 | CCc1nnc(NC(=O)CN2CCN(c3ccccc3F)CC2)s1 | 5.55
68 | CC(C)C(=O)NNC(=O)CN1CCN(c2nc(-c3ccccc3)cs2)CC1 | -10.4
69 | CC(=O)Nc1cccc(C(=O)N2CCN(Cc3ccccc3)CC2)c1 | -9.84
70 | Cc1ccc(NCC(=O)c2ccc([N+](=O)[O-])cc2)cc1 | 8.11
71 | CC(=O)NC(CC(=O)c1ccc([N+](=O)[O-])cc1)C(Cl)(Cl)Cl (centres undefined) | 13.4
72 | COc1ccc(C(CC(=O)c2ccc(C)cc2)Nc2ccc([N+](=O)[O-])cc2)cc1 (centres undefined) | 14.3

Row | Compound | inhibition [%]
73 | CC(C)CC(=O)NC(Nc1ccc([N+](=O)[O-])cc1)C(Cl)(Cl)Cl (centres undefined) | 4.27
74 | OC(COc1ccc(Br)cc1)Cn1ccnc1 (centres undefined) | -0.05
75 | O=C(NN1CCOCC1)c1ccc(Cl)s1 | -0.84
76 | O=C(COC(=O)C1CCC1)Nc1ncc(Cl)cc1Cl | -10.9
77 | COc1ccc(N2CCN(c3ccc(NC(=O)C4CCCCC4)cc3C#N)CC2)cc1 | 7.01
78 | Cc1cc(C)nc(Nc2ncn[nH]2)n1 | 6.87
79 | Clc1ccc(CNc2ccc(CNc3ncn[nH]3)cc2)cc1 | 2.69
80 | CC1C(=O)N2CCCc3cc(NC(=O)C(=O)NCCc4ccc(F)cc4)cc1c32 (centres undefined) | 39.4
81 | CC(C)c1nnc(NC(=O)CCC(=O)N2CCN(c3cccc(Cl)c3)CC2)s1 | 25.5
82 | CC(C)c1nnc(NC(=O)CCC(=O)N2CCN(c3ccc(F)cc3)CC2)s1 | 6.66
83 | Cc1[nH]ncc1N=Cc1ccc([N+](=O)[O-])cc1 | 1.43
84 | CCOc1ccc(C(=O)CCC(=O)NCC(=O)Nc2c(C)cccc2C)cc1 | 3.97
85 | O=C1CSC2(C(=O)N3CCCc4cccc2c43)N1c1cccc(C(F)(F)F)c1 (centres undefined) | -2.03
86 | O=S(=O)(c1ccc(N2CC=C(c3ccccc3)CC2)nc1)N1CCCC1 | -10.8
87 | N=C1C(c2nc3ccccc3[nH]2)=C(O)CN1NC(=O)COc1cccc(F)c1 | -2.89
88 | N=C1C(c2nc3ccccc3s2)=C(O)CN1NC(=O)c1c[nH]c2ccccc12 | -0.06
89 | CCN(CC)S(=O)(=O)c1ccc2c(c1)N(CC(=O)N1CCCC1)C(=O)CO2 | -1.21
90 | O=c1oc2ccccc2cc1-c1nc(-c2ccccc2)no1 | 23.8
91 | Cc1cccc(-c2noc(-c3cc4ccccc4oc3=O)n2)c1 | -1.72
92 | COC(=O)c1cn(-c2ccccc2)nc1-c1ccc(OC)c(OC)c1 | 3.81
93 | CC(C)Oc1ccc(C(=O)Nc2ccc(N3CCN(C(=O)c4ccco4)CC3)cc2)cc1 | 0.01
94 | O=C(Nc1ccc(OCc2ccccc2)cc1)c1cccs1 | -4.87
